# Test results published in publication PMC7862700, “An all-to-all approach to the identification of sequence-specific readers for epigenetic DNA modifications on cytosine”.
# Legend:
# Test in all cases: DAPPL (digital affinity profiling via proximity ligation, sequencing); 10 mM Tris-HCl pH 7.5, 50 mM NaCl, 1 mM DTT, 4% glycerol, room temperature, 30 min; GST-TFs on glutathione beads, 16-mer random dsDNA library, 0.1% formaldehyde crosslink after washing; high values mean tight binding
# FEV = target: T1, FEV (Homo sapiens, UniProt Q99581 1-238); settings: protein: recombinant; tags: N-terminal GST; dsDNA, one strand shown
# T1 sequence: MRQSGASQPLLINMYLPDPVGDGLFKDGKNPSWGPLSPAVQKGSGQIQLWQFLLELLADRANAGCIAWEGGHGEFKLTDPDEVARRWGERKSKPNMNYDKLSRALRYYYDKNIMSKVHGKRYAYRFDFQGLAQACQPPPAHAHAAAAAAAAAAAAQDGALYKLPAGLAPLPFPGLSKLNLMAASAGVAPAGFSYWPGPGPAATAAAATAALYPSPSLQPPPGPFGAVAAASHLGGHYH
# Method in brief: (§1)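 Binding signal is given per hexamer as its read frequency for a factor divided by its frequency in the tag-only sample. GST-fused human transcription factors were expressed in yeast, captured on glutathione beads, barcoded with DNA and pooled with that sample, then incubated with 200 nmole of a 16-mer random double-stranded DNA library in Tris/NaCl/DTT/glycerol buffer for 30 min at room temperature. The pools were then washed, crosslinked, proximity-ligated, amplified by PCR and sequenced on an Illumina NextSeq500.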
# ETV5 = ETV5 (Homo sapiens, UniProt P41161 1-510); settings: protein: recombinant; tags: N-terminal GST; dsDNA, one strand shown
# Method in brief: as §1
# HSF1 = HSF1 (Homo sapiens, UniProt Q00613 1-529); settings: protein: recombinant; tags: N-terminal GST; chain copies: 3; dsDNA, one strand shown
# Method in brief: as §1
# SPIC = target: T2, SPIC (Homo sapiens, UniProt Q8N5J4 1-248); settings: protein: recombinant; tags: N-terminal GST; dsDNA, one strand shown
# T2 sequence: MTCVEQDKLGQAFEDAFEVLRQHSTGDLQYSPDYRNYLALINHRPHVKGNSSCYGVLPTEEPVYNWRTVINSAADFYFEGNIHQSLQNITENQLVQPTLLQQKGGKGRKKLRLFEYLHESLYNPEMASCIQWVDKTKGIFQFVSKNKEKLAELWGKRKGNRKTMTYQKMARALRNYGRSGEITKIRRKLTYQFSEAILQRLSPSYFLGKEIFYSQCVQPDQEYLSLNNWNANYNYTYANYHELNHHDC
# Method in brief: as §1
# ELF4 = ELF4 (Homo sapiens, UniProt Q99607 1-663); settings: protein: recombinant; tags: N-terminal GST; dsDNA, one strand shown
# Method in brief: as §1
# ELK4 = target: T3, ELK4 (Homo sapiens, UniProt P28324-2 1-405); settings: protein: recombinant; tags: N-terminal GST; dsDNA, one strand shown
# T3 sequence: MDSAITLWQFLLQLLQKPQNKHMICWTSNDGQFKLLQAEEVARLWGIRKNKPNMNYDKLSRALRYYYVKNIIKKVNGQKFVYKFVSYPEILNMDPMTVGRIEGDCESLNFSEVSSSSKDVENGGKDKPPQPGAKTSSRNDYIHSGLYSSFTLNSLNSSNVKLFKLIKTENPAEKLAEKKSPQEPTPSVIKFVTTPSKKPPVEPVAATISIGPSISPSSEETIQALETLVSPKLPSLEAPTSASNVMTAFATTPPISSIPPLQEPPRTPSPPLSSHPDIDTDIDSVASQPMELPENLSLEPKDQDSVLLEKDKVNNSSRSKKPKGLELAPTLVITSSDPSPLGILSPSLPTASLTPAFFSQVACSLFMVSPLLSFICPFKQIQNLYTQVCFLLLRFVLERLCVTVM
# Method in brief: as §1
# ETV2 = target: T4, ETV2 (Homo sapiens, UniProt O00321 1-342); settings: protein: recombinant; tags: N-terminal GST; dsDNA, one strand shown
# T4 sequence: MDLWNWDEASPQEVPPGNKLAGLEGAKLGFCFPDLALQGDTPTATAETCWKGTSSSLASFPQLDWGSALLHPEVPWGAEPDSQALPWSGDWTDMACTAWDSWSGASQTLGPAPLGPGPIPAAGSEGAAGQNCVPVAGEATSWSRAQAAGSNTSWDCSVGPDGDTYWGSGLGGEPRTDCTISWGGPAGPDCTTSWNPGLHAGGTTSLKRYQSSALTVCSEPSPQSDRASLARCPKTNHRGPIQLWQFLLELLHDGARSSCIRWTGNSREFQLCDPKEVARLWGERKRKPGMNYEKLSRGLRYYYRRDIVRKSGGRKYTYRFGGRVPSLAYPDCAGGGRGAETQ
# Method in brief: as §1
# ELF3 = target: T5, ELF3 (Homo sapiens, UniProt P78545 1-371); settings: protein: recombinant; tags: N-terminal GST; dsDNA, one strand shown
# T5 sequence: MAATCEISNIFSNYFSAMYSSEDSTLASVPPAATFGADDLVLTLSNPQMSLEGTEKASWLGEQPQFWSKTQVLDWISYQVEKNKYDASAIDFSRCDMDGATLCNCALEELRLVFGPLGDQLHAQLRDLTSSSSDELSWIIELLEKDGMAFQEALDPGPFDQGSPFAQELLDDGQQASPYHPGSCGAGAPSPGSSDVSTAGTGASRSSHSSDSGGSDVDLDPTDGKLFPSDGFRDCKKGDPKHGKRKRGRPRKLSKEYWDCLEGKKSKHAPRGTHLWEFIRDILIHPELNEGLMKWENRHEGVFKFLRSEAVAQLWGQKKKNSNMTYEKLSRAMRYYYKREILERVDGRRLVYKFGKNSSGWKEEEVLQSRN
# Method in brief: as §1
# CRX = CRX (Homo sapiens, UniProt O43186 1-299); settings: protein: recombinant; tags: N-terminal GST; dsDNA, one strand shown
# Method in brief: as §1
# ETV1 = ETV1 (Homo sapiens, UniProt P50549 1-477); settings: protein: recombinant; tags: N-terminal GST; dsDNA, one strand shown
# Method in brief: as §1
# ERF = target: T6, ERF (Homo sapiens, UniProt P50548 1-548); settings: protein: recombinant; tags: N-terminal GST; dsDNA, one strand shown
# T6 sequence: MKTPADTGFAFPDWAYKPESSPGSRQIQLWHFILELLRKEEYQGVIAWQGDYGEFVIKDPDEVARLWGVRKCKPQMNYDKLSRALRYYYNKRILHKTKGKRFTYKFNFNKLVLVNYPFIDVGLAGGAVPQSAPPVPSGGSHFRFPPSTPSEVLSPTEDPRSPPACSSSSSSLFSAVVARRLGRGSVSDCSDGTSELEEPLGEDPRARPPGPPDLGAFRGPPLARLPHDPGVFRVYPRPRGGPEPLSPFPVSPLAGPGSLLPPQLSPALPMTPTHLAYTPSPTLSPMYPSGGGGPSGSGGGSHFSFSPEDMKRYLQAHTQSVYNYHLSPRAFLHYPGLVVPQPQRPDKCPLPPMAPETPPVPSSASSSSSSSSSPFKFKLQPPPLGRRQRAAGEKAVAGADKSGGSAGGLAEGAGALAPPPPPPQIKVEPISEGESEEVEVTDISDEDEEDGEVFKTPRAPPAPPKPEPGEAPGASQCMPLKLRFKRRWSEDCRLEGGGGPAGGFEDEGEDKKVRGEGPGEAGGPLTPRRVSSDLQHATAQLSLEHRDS
# Method in brief: as §1
# ETV3L = target: T7, ETV3L (Homo sapiens, UniProt Q6ZN32 1-361); settings: protein: recombinant; tags: N-terminal GST; dsDNA, one strand shown
# T7 sequence: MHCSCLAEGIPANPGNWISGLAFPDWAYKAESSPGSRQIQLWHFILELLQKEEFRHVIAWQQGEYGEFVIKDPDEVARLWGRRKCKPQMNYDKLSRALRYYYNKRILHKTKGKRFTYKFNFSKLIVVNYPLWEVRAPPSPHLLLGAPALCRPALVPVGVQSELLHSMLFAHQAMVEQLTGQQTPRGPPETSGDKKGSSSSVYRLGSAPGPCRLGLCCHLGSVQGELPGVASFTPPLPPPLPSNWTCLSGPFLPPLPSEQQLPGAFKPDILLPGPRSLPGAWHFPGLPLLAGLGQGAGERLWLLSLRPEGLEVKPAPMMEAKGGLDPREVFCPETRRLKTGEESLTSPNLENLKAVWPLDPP
# Method in brief: as §1
# ETS2 = target: T8, ETS2 (Homo sapiens, UniProt P15036 1-469); settings: protein: recombinant; tags: N-terminal GST; dsDNA, one strand shown
# T8 sequence: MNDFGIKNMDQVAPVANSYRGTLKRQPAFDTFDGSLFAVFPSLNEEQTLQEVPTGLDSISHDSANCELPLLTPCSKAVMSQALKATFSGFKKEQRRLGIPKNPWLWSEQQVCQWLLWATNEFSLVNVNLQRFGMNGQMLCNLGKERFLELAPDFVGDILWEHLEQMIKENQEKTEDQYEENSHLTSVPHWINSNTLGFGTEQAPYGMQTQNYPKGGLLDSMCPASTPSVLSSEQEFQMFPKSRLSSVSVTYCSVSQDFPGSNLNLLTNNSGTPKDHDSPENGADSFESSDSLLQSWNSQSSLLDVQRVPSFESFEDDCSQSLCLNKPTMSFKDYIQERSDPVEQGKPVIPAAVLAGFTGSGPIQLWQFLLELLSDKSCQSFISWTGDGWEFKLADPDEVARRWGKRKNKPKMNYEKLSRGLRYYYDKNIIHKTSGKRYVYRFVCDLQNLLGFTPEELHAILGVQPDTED
# Method in brief: as §1
# SPDEF = target: T9, SPDEF (Homo sapiens, UniProt O95238 1-335); settings: protein: recombinant; tags: N-terminal GST; dsDNA, one strand shown
# T9 sequence: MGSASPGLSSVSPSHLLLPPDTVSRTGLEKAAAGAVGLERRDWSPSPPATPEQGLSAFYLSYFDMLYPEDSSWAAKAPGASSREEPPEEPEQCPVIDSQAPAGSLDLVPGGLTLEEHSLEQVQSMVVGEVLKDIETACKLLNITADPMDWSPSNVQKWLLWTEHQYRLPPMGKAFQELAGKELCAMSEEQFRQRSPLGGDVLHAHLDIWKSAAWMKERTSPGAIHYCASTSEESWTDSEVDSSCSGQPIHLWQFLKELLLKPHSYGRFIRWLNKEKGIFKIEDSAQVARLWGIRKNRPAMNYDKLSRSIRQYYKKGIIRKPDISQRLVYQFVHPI
# Method in brief: as §1
# ETV7 = target: T10, ETV7 (Homo sapiens, UniProt Q9Y603 1-341); settings: protein: recombinant; tags: N-terminal GST; dsDNA, one strand shown
# T10 sequence: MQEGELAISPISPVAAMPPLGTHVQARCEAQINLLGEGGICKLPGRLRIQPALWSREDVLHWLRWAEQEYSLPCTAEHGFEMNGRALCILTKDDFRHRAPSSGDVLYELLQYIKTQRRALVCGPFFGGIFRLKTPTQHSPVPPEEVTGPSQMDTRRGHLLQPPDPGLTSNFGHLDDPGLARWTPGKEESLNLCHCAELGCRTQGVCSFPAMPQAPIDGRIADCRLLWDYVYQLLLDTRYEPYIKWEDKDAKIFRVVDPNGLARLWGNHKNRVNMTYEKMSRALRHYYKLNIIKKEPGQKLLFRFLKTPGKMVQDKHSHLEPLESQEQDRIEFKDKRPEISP
# Method in brief: as §1
# ELF5 = target: T11, ELF5 (Homo sapiens, UniProt Q9UKW6-2 1-255); settings: protein: recombinant; tags: N-terminal GST; dsDNA, one strand shown
# T11 sequence: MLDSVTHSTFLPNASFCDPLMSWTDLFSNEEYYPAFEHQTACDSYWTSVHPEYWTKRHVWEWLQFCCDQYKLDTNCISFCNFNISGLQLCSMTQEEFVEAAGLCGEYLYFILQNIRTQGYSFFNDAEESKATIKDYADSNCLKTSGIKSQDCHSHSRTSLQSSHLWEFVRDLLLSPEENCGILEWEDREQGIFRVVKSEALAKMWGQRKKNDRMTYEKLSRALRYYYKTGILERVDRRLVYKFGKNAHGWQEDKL
# Method in brief: as §1
# ETV3 = target: T12, ETV3 (Homo sapiens, UniProt P41162-2 1-143); settings: protein: recombinant; tags: N-terminal GST; dsDNA, one strand shown
# T12 sequence: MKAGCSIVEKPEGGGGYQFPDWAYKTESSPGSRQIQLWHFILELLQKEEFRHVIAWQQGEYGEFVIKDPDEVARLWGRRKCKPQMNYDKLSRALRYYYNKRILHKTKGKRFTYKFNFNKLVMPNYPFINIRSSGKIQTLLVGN
# Method in brief: as §1
# ETV6 = ETV6 (Homo sapiens, UniProt P41212 1-452); settings: protein: recombinant; tags: N-terminal GST; dsDNA, one strand shown
# Method in brief: as §1
# Sequence of ETV6 (P41212 whole entry): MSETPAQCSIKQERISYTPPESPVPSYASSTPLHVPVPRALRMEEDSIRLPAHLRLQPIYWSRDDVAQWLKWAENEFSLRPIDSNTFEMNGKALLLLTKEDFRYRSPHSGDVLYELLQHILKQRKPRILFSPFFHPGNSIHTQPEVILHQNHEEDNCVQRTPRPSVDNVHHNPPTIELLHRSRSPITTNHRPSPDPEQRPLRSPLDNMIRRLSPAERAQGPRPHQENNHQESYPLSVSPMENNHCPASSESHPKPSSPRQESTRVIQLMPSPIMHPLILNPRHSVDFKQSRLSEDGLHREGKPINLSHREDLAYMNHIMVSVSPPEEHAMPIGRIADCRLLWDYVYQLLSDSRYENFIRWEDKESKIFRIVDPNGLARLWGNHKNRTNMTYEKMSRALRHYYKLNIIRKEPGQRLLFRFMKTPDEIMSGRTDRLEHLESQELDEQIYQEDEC
# Sequence of ETV1 (P50549 whole entry): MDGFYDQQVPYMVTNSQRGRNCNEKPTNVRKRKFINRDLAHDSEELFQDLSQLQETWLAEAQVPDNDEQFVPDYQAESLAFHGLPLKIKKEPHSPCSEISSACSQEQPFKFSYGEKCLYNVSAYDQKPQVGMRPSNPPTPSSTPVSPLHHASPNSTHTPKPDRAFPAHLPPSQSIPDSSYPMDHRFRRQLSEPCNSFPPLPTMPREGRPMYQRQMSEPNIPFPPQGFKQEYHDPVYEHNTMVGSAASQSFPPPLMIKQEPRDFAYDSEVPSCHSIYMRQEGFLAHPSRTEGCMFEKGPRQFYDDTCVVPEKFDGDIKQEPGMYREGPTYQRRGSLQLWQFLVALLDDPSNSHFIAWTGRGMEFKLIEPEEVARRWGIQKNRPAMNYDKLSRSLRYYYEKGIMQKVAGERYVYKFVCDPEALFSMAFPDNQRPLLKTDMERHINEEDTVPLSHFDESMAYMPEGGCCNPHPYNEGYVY
# Sequence of CRX (O43186 whole entry): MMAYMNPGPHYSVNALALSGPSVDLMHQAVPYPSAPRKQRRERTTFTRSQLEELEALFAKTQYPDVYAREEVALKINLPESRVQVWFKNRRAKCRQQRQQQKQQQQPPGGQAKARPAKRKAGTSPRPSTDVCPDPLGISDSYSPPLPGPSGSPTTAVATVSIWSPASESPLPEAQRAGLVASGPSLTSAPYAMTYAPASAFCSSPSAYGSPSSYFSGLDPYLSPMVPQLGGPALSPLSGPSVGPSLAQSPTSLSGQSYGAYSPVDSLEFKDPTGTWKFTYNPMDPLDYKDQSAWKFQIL
# Sequence of ELF4 (Q99607 whole entry): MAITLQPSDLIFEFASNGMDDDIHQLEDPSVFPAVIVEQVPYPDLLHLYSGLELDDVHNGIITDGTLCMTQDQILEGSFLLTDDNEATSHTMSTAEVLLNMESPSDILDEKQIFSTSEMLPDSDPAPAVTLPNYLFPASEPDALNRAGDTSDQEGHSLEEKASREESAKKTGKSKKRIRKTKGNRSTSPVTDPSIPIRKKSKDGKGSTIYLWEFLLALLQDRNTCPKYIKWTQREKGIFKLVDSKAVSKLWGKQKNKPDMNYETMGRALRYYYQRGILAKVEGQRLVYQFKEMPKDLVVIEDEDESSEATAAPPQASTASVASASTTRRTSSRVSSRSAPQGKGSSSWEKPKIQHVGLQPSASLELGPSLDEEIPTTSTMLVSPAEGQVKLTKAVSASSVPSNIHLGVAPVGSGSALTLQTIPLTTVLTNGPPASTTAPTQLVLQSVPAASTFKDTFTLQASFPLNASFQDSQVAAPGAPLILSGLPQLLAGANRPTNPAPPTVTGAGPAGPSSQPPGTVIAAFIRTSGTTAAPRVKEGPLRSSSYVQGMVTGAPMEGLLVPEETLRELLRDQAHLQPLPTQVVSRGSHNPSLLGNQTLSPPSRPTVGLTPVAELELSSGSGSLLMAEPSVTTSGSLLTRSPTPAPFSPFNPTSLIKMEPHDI
# Sequence of HSF1 (Q00613 whole entry): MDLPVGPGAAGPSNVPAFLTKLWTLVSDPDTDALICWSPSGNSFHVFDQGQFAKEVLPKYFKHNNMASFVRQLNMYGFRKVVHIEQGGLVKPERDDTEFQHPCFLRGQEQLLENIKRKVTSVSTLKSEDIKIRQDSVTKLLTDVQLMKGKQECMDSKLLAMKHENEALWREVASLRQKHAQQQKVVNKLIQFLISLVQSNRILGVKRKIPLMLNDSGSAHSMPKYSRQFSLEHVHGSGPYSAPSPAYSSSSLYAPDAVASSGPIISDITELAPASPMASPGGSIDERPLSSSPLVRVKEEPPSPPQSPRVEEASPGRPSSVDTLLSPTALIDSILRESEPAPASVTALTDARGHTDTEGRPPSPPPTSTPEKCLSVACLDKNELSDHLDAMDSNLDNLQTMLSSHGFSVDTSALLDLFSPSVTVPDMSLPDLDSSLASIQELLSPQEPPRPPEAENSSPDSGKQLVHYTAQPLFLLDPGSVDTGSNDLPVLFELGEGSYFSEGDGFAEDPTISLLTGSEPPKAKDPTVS
# Sequence of ETV5 (P41161 whole entry): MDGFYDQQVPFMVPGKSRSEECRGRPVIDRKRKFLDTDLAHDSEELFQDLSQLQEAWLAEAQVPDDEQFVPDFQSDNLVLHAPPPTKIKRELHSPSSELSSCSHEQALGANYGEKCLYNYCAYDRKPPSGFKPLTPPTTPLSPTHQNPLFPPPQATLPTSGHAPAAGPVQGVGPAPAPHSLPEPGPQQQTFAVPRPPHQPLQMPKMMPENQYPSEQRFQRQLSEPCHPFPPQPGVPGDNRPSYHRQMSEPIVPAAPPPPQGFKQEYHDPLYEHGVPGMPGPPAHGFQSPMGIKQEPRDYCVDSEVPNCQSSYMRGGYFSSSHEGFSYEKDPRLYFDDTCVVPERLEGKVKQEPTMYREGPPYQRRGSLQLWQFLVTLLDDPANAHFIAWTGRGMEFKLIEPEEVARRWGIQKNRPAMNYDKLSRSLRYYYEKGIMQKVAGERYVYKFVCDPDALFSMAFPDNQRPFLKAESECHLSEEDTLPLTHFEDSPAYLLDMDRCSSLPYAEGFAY
sequence,measurement,setting,value
AATTTG,binding signal,FEV,"1.39 fold enrichment (6-mer frequency, TF over GST control)"
same,binding signal,ETV5,"1.25 fold enrichment (6-mer frequency, TF over GST control)"
same,binding signal,HSF1,"1.26 fold enrichment (6-mer frequency, TF over GST control)"
same,binding signal,SPIC,"1.41 fold enrichment (6-mer frequency, TF over GST control)"
same,binding signal,ELF4,"1.26 fold enrichment (6-mer frequency, TF over GST control)"
same,binding signal,ELK4,"1.34 fold enrichment (6-mer frequency, TF over GST control)"
same,binding signal,ETV2,"1.16 fold enrichment (6-mer frequency, TF over GST control)"
same,binding signal,ELF3,"1.32 fold enrichment (6-mer frequency, TF over GST control)"
same,binding signal,CRX,"1.33 fold enrichment (6-mer frequency, TF over GST control)"
same,binding signal,ETV1,"1.28 fold enrichment (6-mer frequency, TF over GST control)"
same,binding signal,ERF,"1.28 fold enrichment (6-mer frequency, TF over GST control)"
same,binding signal,ETV3L,"1.3 fold enrichment (6-mer frequency, TF over GST control)"
same,binding signal,ETS2,"1.32 fold enrichment (6-mer frequency, TF over GST control)"
same,binding signal,SPDEF,"1.24 fold enrichment (6-mer frequency, TF over GST control)"
same,binding signal,ETV7,"1.38 fold enrichment (6-mer frequency, TF over GST control)"
same,binding signal,ELF5,"1.33 fold enrichment (6-mer frequency, TF over GST control)"
same,binding signal,ETV3,"1.39 fold enrichment (6-mer frequency, TF over GST control)"
same,binding signal,ETV6,"1.22 fold enrichment (6-mer frequency, TF over GST control)"
